Reference: PubChem BioAssay (EPA / NIEHS)
Results filed as inconclusive are left out. Active and inactive are the calls of the source. How the source made its calls: active means hit-call score of the fitted dose curve at least 0.9, where 1 is the maximum; inconclusive means response in the unintended direction; inactive means score below 0.9.

tested on: not listed separately; assay: NVS_GPCR_bNPY_NonSelective: NovaScreen (NVS) G Protein-Coupled Receptor Assay for bovine Neuropeptide Y (NPY) Receptor, Non-selective Binding (AID 2283245)
Method: NVS_GPCR_bNPY_NonSelective is a biochemical, single-readout assay that uses extracted gene-proteins from Bovine hippocampal membranes in a tissue-based cell-free assay. Measurements were taken 1 hour after chemical dosing in a 96-well plate.NVS_GPCR_bNPY_NonSelective is one of one assay component(s) measured or calculated from the NVS_GPCR_bNPY_NonSelective assay. It is designed to make measurements of radioligand binding, a form of binding reporter, as detected with scintillation counting signals by Filter-based radiodetection technology.Data from the assay component NVS_GPCR_bNPY_NonSelective was analyzed into 1 assay endpoint. This assay endpoint, NVS_GPCR_bNPY_NonSelective, was analyzed in the positive analysis fitting direction relative to DMSO as the negative control and baseline of activity. Using a type of binding reporter, loss-of-signal activity can be used to understand changes in the binding as they relate to the gene NPY. Furthermore, this assay endpoint can be referred to as a primary readout, because the performed assay has only produced 1 assay endpoint. To generalize the intended target to other relatable targets, this assay endpoint is annotated to the gpcr intended target family, where the subfamily is rhodopsin-like receptor.
Binding assays used specific radioligands (tritiated, iodinated) with non-radioactive competitive displacement ligands in agonist or antagonist protocols (as indicated) and various reference compounds and inhibitors to titrate specific binding to receptors and transporters. Most enzyme assays (CYPs, kinases, phosphatases, proteases, HDACs) used recombinant protein and specific substrates (fluorescence mostly, some colorimetric and radioactive) and inhibitors, followed by a biochemical separation of substrate and product. All assays for the biochemical HTS were initially run in duplicate at a single concentration (10 uM for CYP450 assays and 25 uM for all others). […]

SMILES	outcome
COc1cc(C(C)C)c2c(c1)S(=O)(=O)N(COc1cc(=O)n3cccc(OCCN4CCCCC4)c3n1)C2=O	inactive
CC(C)C(=O)Nc1ccc([N+](=O)[O-])c(C(F)(F)F)c1	inactive
CCCC(CCC)C(=O)O	inactive

tested on: bovine Histamine 1 Receptor (H1), gene 281231; assay: NVS_GPCR_bH1: NovaScreen (NVS) G Protein-Coupled Receptor Assay for bovine Histamine 1 Receptor (H1) (AID 2283246)
In short: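 Hits from a 25 uM duplicate primary screen were retested in concentration series (top 50 uM); binding measured as scintillation-counted displacement of radioligand from bovine cerebellar membranes after 1 h, normalised to DMSO.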

SMILES	outcome
CCCCCCCCCC	inactive
NC(=O)N1c2ccccc2C=Cc2ccccc21	inactive
OCC(CO)(CO)CO	inactive

tested on: guinea pig Leukotriene B4 Receptor (LTB4), gene 100379538; assay: NVS_GPCR_gLTB4: NovaScreen (NVS) G Protein-Coupled Receptor Assay for guinea pig Leukotriene B4 Receptor (LTB4) (AID 2283247)
In short: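 Membranes from guinea pig spleen incubated 2 h with radioligand and compound; bound counts measured by filtration and scintillation. Screened first at 25 uM in duplicate, then actives titrated to a 50 uM top concentration relative to DMSO.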

SMILES	AC50	outcome
CC[C@H](C)C(=O)O[C@H]1C[C@H](O)C=C2C=C[C@H](C)[C@H](CC[C@@H](O)C[C@@H](O)CC(=O)O)[C@H]21	0.328 µM (active)	
COCc1nnc(-c2ccc[n+]([O-])c2)n1-c1c(Cl)c(Cl)cc2[nH]c(=O)c(=O)[nH]c12		inactive
O=C(NO)C1(NS(=O)(=O)c2ccc(Oc3ccc(F)cc3)cc2)CCOCC1	7.03 µM (active)	
Cc1nccn1-c1ccc(Sc2cccc(C3(C(N)=O)CCOCC3)c2)cc1	8.42 µM (active)	

target: guinea pig Leukotriene D4 Receptor (LTD4), CYSLTR1 (gene 100135514) (UniProt Q2NNR5); assay: NVS_GPCR_gLTD4: NovaScreen (NVS) G Protein-Coupled Receptor Assay for guinea pig Leukotriene D4 Receptor (LTD4) (AID 2283248)
In short: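 Guinea pig lung membrane preparation; bound radioligand measured by filter scintillation after 1 h, loss of signal versus DMSO marking displacement. Compounds tested at 25 uM in duplicate, hits retested to max 50 uM.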

guinea pig Leukotriene D4 Receptor (LTD4), CYSLTR1 (gene 100135514), sequence (Q2NNR5 whole entry, looked up): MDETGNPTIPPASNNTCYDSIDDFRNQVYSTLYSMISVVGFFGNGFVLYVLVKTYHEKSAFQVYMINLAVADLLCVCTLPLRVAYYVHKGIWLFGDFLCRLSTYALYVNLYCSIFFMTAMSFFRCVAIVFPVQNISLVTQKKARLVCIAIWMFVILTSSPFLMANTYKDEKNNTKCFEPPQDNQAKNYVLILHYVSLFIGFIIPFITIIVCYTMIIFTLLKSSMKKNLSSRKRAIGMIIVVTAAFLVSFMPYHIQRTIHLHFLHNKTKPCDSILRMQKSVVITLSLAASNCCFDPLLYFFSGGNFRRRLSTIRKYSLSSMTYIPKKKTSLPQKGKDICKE

SMILES	outcome	AC50
COCc1nnc(-c2ccc[n+]([O-])c2)n1-c1c(Cl)c(Cl)cc2[nH]c(=O)c(=O)[nH]c12	inactive	
CCN(CC)C(=S)SSC(=S)N(CC)CC		1.24 µM (active)
CC(C)c1nnc2ccc(-c3ocnc3-c3cc(F)ccc3F)cn12	inactive	
CCCCCCCCCCCCCCCCOS(=O)(=O)O		4.26 µM (active)

target: human Serotonin, 5-Hydroxytryptamine Receptor 2A (5HT2A), HTR2A (gene 3356) (UniProt P28223); assay: NVS_GPCR_h5HT2A: NovaScreen (NVS) G Protein-Coupled Receptor Assay for human Serotonin, 5-Hydroxytryptamine Receptor 2A (5HT2A) (AID 2283249)
In short: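 Radioligand displacement on human cortex tissue extract, counted by filtration and scintillation 1.5 h post-dosing. Initial single-concentration screen at 25 uM in duplicate, concentration series in follow-up; DMSO as baseline.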

human Serotonin, 5-Hydroxytryptamine Receptor 2A (5HT2A), HTR2A (gene 3356), sequence (P28223 whole entry, looked up): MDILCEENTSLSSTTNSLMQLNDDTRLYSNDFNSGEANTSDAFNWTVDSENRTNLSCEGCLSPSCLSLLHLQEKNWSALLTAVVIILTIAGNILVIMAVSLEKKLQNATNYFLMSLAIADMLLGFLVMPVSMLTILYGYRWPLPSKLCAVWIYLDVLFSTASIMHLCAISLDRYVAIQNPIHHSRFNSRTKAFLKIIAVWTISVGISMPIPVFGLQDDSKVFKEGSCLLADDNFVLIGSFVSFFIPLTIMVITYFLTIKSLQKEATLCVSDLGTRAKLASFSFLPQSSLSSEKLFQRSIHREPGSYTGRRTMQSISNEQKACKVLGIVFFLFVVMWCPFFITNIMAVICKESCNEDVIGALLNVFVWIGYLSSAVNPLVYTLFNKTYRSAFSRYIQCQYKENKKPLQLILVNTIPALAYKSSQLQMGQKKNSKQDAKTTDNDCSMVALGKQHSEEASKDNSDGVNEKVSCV

SMILES	AC50	outcome
c1ccc(C(O[C@@H]2CCCN(CCc3ccc4c(c3)OCO4)C2)c2ccccc2)cc1	10.1 µM (active)	
CCCCCCCCCC		inactive
CCn1nc(C)c2c1C(=O)NCC(c1ccc(O)cc1)=N2		inactive

tested on: guinea pig Muscarinic, Peripheral (Mperiperal) Receptor, Non-selective Binding, gene 100379235; assay: NVS_GPCR_gMPeripheral_NonSelective: NovaScreen (NVS) G Protein-Coupled Receptor Assay for guinea pig Muscarinic, Peripheral (Mperiperal) Receptor, Non-selective Binding (AID 2283250)
In short: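 Screened in duplicate at 25 uM, hits retested in concentration series to 50 uM max, using bladder membrane radioligand displacement from guinea pig. Filtration and scintillation counting 1 h post-dose, fitted relative to DMSO.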

SMILES	AC50	outcome
c1ccc(C(O[C@@H]2CCCN(CCc3ccc4c(c3)OCO4)C2)c2ccccc2)cc1	0.0261 µM (active)	
COc1cc(C(C)C)c2c(c1)S(=O)(=O)N(COc1cc(=O)n3cccc(OCCN4CCCCC4)c3n1)C2=O	2.22 µM (active)	
CCCCCCCCCC		inactive
CCCCCCCCN(C)C		inactive
Cc1nccn1-c1ccc(Sc2cccc(C3(C(N)=O)CCOCC3)c2)cc1	25 µM (active)	

target: human Serotonin, 5-Hydroxytryptamine Receptor 5A (5HT5A), HTR5A (gene 3361) (UniProt P47898); assay: NVS_GPCR_h5HT5A: NovaScreen (NVS) G Protein-Coupled Receptor Assay for human Serotonin, 5-Hydroxytryptamine Receptor 5A (5HT5A) (AID 2283251)
In short: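 Membranes from HEK293 cells, radioligand binding read by filtration and scintillation after 1 h. Single-concentration duplicate testing at 25 uM, then concentration-response for actives; positive-direction fitting relative to DMSO.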

human Serotonin, 5-Hydroxytryptamine Receptor 5A (5HT5A), HTR5A (gene 3361), sequence (P47898 whole entry, looked up): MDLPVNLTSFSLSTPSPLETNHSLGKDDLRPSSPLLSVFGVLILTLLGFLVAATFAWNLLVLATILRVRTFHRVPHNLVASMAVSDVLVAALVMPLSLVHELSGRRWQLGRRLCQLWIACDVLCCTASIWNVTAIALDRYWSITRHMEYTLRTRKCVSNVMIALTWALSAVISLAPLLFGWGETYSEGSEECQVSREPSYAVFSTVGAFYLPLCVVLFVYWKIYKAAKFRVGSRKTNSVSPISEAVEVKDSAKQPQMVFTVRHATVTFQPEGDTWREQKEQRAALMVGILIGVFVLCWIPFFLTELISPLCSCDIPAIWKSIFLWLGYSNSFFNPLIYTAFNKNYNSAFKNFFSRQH

SMILES	AC50	outcome
C=CCc1cc(S(=O)(=O)c2ccc(O)c(CC=C)c2)ccc1O	25 µM (active)	
c1ccc(C(O[C@@H]2CCCN(CCc3ccc4c(c3)OCO4)C2)c2ccccc2)cc1	25 µM (active)	
CCCCCCCCCC		inactive
CCCCCCCCCCCCCCCCOS(=O)(=O)O	20.6 µM (active)	
O=S(=O)(O)c1ccc(N=Nc2c(O)ccc3cc(S(=O)(=O)O)ccc23)cc1		inactive
